Test results: PubChem BioAssay (NCI)
This is part of a sample that, as a whole, favours compounds with a hit. Of some 83,000 tested, about 20% had one in any assay.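 Activity criterion: percent growth below 10, measured after cells in 96-well plates were exposed to a single compound concentration for 48 hours.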 Unmarked numbers belong to inactive results. Calls of active or inactive are those of the source.

Columns and labels:
Assay in all cases: NCI-60 one-dose screen, 48 h (100 = growth as untreated, 0 = no growth, -100 = all killed)
Conditions in all cases: 10 µM unless noted
[1] = tested on: NCI-H23 lung
[2] = tested on: NCI-H226 lung
[3] = tested on: NCI-H322M lung
[4] = tested on: HOP-62 NSCLC
[5] = tested on: NCI-H460 lung
[6] = tested on: NCI-H522 lung
[7] = tested on: A549/ATCC NSCLC
[8] = tested on: 786-0 renal
[9] = tested on: COLO 205 colon
[10] = tested on: DU-145 prostate
[11] = tested on: K-562 leukemia
[12] = tested on: MALME-3M melanoma
[13] = tested on: MDA-MB-231 breast
[14] = tested on: RXF 393 renal
[15] = tested on: SF-268 CNS
[16] = tested on: SF-295 CNS
[17] = tested on: SF-539 CNS
[18] = tested on: UACC-257 melanoma
[19] = tested on: M14 melanoma

SMILES	growth [1]	growth [2]	growth [3]	growth [4]	growth [5]	growth [6]	growth [7]	growth [8]	growth [9]	growth [10]	growth [11]	growth [12]	growth [13]	growth [14]	growth [15]	growth [16]	growth [17]	growth [18]	growth [19]
S=C(Nc1ccc(Cl)cc1)Nc1ccc(Cl)cc1 (tested in a mixture with another compound)	1.65% (active)	16.4%	4.59% (active)	6.8% (active)	-17.4% (active)	-27.9% (active)	1.68% (active)	22.1%	-95.7% (active)	22.2%	12.1%	-7.85% (active)	-58.7% (active)	9.51% (active)	23%	-6.55% (active)	19.1%	-14.7% (active)	19%
O=C(Nc1ccc([N+](=O)[O-])cc1)c1cc2ccccc2cc1O	-35.7% (active)	1.68% (active)	3.46% (active)	13%	-33% (active)	-31.5% (active)	-6.53% (active)	-24.2% (active)	67.8%	103%	0.836% (active)	-21.5% (active)	-35.5% (active)	-10.4% (active)	92.5%	-20.6% (active)	2.51% (active)	-33.3% (active)	-11.4% (active)
C=C1C(=O)O[C@H]2[C@H]1CC/C(COC(=O)NCc1cn(C)c3ccccc13)=C\CC[C@@]1(C)O[C@@H]21	38.4%	35.8%	80.6%	32.8%	5.72% (active)	-80.2% (active)	21%	-87.8% (active)	-75.3% (active)	-42.6% (active)	-16.5% (active)	-34.3% (active)	-8.6% (active)	-93.7% (active)	24.2%	63.2%	-34.6% (active)	-15% (active)	-42.1% (active)
O=C(NCCN1CCCCC1)n1cc(-c2ccncc2)c(-c2ccc(Cl)c(O)c2)n1	83.4%	102%	119%	79%	91.5%	84.9%	98.4%	85.9%	87%	105%	89.5%	-1.57% (active)	74.5%	68%	89.8%	120%	91.3%	58.9%	27.5%
O=C(Nc1ccc(-n2ccc3c(NC(=O)c4ccccc4)nccc32)cc1)c1ccc(N2CCOCC2)c(C(F)(F)F)c1	37.4%	43.1%	48.6%	21.1%	3.48% (active)	29.9%	6.91% (active)	-26.3% (active)	16.6%	38.9%	17.4%	55.5%	52.5%	-66.5% (active)	37%	-7.34% (active)	22.6%	55%	29.1%
S=C(Cc1ccccc1)N1CCN(c2ccccc2Cl)CC1	100%	96.9%	96.3%	105%	107%	88.2%	95.1%	96.7%	109%	102%	89.8%	95.2%	100%	117%	95.2%	90.7%	105%	110%	99.1%
CCC(=O)OCc1ccc(OC)cc1	99%	101%	110%	109%	111%	106%	107%	101%	113%	123%	94.4%	124%	101%	118%	115%	101%	93.5%	96.6%	100%
C[C@@H]1CC2C3CCC4=CC(=O)C=C[C@]4(C)[C@@]3(Cl)[C@@H](O)C[C@]2(C)[C@@]1(OC(=O)c1ccco1)C(=O)CCl (some centres undefined)	66.5%	62.8%	74.3%	94.4%	62.1%	73.9%	33.6%	80.5%	111%	79%	56.7%	87.7%	72.2%	77.7%	53.7%	64.4%	53%	96.4%	82%
CS(=O)(=O)c1ccc(C(=O)N2N=C(c3ccccc3)CC2c2ccc3c(c2)OCO3)cc1 (centres undefined)	101%	88.7%	99.6%	83.1%	98.5%	87.2%	80.2%	90.8%	81.4%	97.4%	59.9%	104%	96.2%	98.4%	95.2%	100%	103%	79.2%	95.7%
COC(=O)OC1C(O[C@H]2C[C@H]3[C@@H]4CC=C5C[C@@H](O)CC[C@]5(C)[C@H]4CC[C@]3(C)[C@H]2[C@H](C)C(=O)CCC(C)C)OCC(O)C1OC1OCC(O)C(O)C1OC(=O)c1ccc(OC)cc1 (some centres undefined)	27.9%	-8.65% (active)	45.2%	-26.5% (active)	-24.2% (active)	-49.8% (active)	1.81% (active)	-25% (active)	-52.4% (active)	34.8%	-25.2% (active)	-6.07% (active)	22.7%	-71.9% (active)	-6.22% (active)	-66.4% (active)	-58.1% (active)	-55.3% (active)	-58.5% (active)
COc1ccc(C2=NNC(c3ccc(Oc4nc5c(c(=O)n(C)c(=O)n5C)n4C)c(OC)c3)C2)cc1 (centres undefined)	103%	89.7%	102%	101%	95%	84.4%	90.5%	98.7%	127%	109%	112%	103%	93.3%	87.5%	93.4%	88.9%	97.8%	97.8%	96.9%
CC(C)CCSc1nc(-c2ccc(F)cc2)c(C#N)c(N2CCCCC2)n1	90.6%	88.8%	94.5%	102%	93.1%	78.8%	83.3%	98.5%	103%	97%	78.8%	93.9%	88%	94.3%	97.3%	103%	107%	84.7%	99.2%
COc1ccc(NC(=O)Cn2c(=O)sc3c(-c4ccc(Cl)cc4)cc(-c4ccc(Cl)cc4)nc32)cc1	91%	108%	95.1%	97.8%	102%	70%	96.7%	88.7%	100%	96.7%	85.1%	112%	110%	110%	93.1%	95.8%	98%	115%	94.1%
CN(C)c1nc(-c2cccs2)n2nc(-c3ccc(Cl)cc3)cc2n1	61.9%	-25.5% (active)	11.8%	-39.5% (active)	-1.56% (active)	39.9%	10.9%	-40.7% (active)	39.1%	72.2%	73.7%	57.6%	19.3%	13.3%	55%	-5.01% (active)	47.5%	79.6%	61.4%
C=CCOc1ccc2c(C)cc(=O)oc2c1	102%	109%	126%	112%	99.6%	93.3%	89.6%	109%	138%	109%	99.4%	132%	128%	134%	109%	99.8%	103%	105%	122%
O=C(CCl)Nc1ccc2c(c1)C(=O)c1ccccc1C2=O	-21.2% (active)	-22.6% (active)	83.5%	19.9%	3.8% (active)	-68.2% (active)	75.7%	-72.3% (active)	-50.7% (active)	3.17% (active)	-8.49% (active)	-62.5% (active)	-5.91% (active)	39.8%	-20.3% (active)	69.9%	-10.5% (active)	36.2%	-31.6% (active)
